Laboratory results as given in PubChem BioAssay (NCATS).
Results filed as inconclusive are left out. A call without a number means that no potency is given here. The source made the active and inactive calls. Calls come from the whole dose curve; as a rule, active = well fitted inhibition curve with a large enough effect; inconclusive = small, poorly fitted or top-dose-only effect; inactive = flat fitted curve, though single readings scatter.

Experiments:
Assay in all cases: qHTS profiling for inhibitors of Plasmodium falciparum proliferation (AID 504749); note: nearly all actives have a fitted effect of over 60% in size
Details in all cases: P. falciparum in erythrocytes, SYBR Green DNA, 72 h; series mostly up to 28.7 µM
ATS95 = tested on: ATS95
Outline: (§1)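 Parasite proliferation within erythrocytes, 72 h exposure. Endpoint: SYBR Green I fluorescence after overnight lysis at room temperature. Controls: 0.29 uM artemisinin, DMSO.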

C2A = tested on: C2A
Outline: as §1

CP192 = tested on: CP192
Outline: as §1

CP194 = tested on: CP194
Outline: as §1

CP237 = tested on: CP237
Outline: as §1

CP250 = tested on: CP250
Outline: as §1

CP256 = tested on: CP256
Outline: as §1

CP260 = tested on: CP260
Outline: as §1

CP269 = tested on: CP269
Outline: as §1

CP329 = tested on: CP329
Outline: as §1

DIV30 = tested on: DIV30
Outline: as §1

ECU = tested on: ECU
Outline: as §1

HB3 = tested on: HB3
Outline: as §1

JCK = tested on: JCK
Outline: as §1

PC15 = tested on: PC15
Outline: as §1

PC49 = tested on: PC49
Outline: as §1

SC27B = tested on: SC27B
Outline: as §1

TAB113 = tested on: TAB113
Outline: as §1

TAB165 = tested on: TAB165
Outline: as §1

CP315 = tested on: CP315
Outline: as §1
Potency is the fitted concentration of half-maximal effect.

Row | SMILES | Potency (ATS95) | Potency (C2A) | Potency (CP192) | Potency (CP194) | Potency (CP237) | Potency (CP250) | Potency (CP256) | Potency (CP260) | Potency (CP269) | Potency (CP329) | Potency (DIV30) | Potency (ECU) | Potency (HB3) | Potency (JCK) | Potency (PC15) | Potency (PC49) | Potency (SC27B) | Potency (TAB113) | Potency (TAB165) | Potency (CP315)
1 | C[C@@H]1CCN(C(=O)[C@H](CCCNC(=N)N)NS(=O)(=O)c2cccc3c2NC[C@H](C)C3)[C@@H](C(=O)O)C1 | inactive | inactive | inactive | inactive | inactive | inactive | inactive | inactive | inactive | inactive | inactive | inactive | inactive | inactive | inactive | inactive | inactive | inactive | inactive | 
2 | CC(=O)N1CC(O)CC1C(=O)O (stereo unspecified) | inactive | inactive | inactive | inactive | inactive | inactive | inactive |  | inactive | inactive | inactive | inactive | inactive | inactive | inactive | inactive | inactive |  | inactive | inactive
3 | CC1(C)CC1C(=O)N/C(=C/CCCCSCC(N)C(=O)O)C(=O)O (stereo unspecified) | inactive | inactive | inactive | inactive | inactive | inactive | inactive |  | inactive | inactive | inactive | inactive | inactive | inactive | inactive | inactive | inactive | inactive | inactive | inactive
4 | Nc1ncn(C2C[C@H](O)[C@@H](CO)O2)c(=O)n1 (stereo partly specified) | inactive | inactive | inactive | inactive | inactive | inactive | inactive | inactive | inactive | inactive | inactive | inactive | inactive | inactive | inactive | inactive | inactive | inactive | inactive | inactive
5 | CC(CN1CC(=O)NC(=O)C1)N1CC(=O)NC(=O)C1 (stereo unspecified) | inactive | inactive |  | inactive | inactive | inactive | inactive | inactive | inactive | inactive | inactive | inactive | inactive | inactive | inactive | inactive | inactive | inactive | inactive | inactive
6 | COc1ccc(S(=O)(=O)N2c3ccc(Cl)cc3[C@](O)(c3ccccc3Cl)[C@@H]2C(=O)N2CCC[C@H]2C(N)=O)cc1OC | inactive | inactive | inactive | inactive |  | inactive | inactive |  | inactive | inactive | inactive |  | inactive | inactive |  | inactive |  | inactive |  | inactive
7 | O=C(O)C(O)c1ccccc1 (stereo unspecified) | inactive | inactive | inactive | inactive | inactive | inactive |  | inactive | inactive | inactive | inactive | inactive | inactive | inactive | inactive | inactive | inactive | inactive | inactive | inactive
8 | C[C@]12CC[C@@H]3c4ccc(O)cc4C[C@@H](CCCCCCCCCS(=O)CCCC(F)(F)C(F)(F)F)C3[C@@H]1CC[C@@H]2O (stereo partly specified) | 8.91 µM (active) | 10 µM (active) |  |  | 5.01 µM (active) |  |  | 8.91 µM (active) |  |  | 3.79 µM (active) | 3.55 µM (active) | 5.01 µM (active) | 17.8 µM (active) | 11.2 µM (active) |  | 2.82 µM (active) | 4.47 µM (active) | 2.24 µM (active) | inactive
9 | Nc1nc2[nH]cc(CCc3ccc(C(=O)NC(CCC(=O)O)C(=O)O)cc3)c2c(=O)[nH]1 (stereo unspecified) |  | 0.316 µM (active) | 9.53 µM (active) | 3.79 µM (active) | 0.0794 µM (active) | 0.251 µM (active) | 0.224 µM (active) | 0.126 µM (active) |  | 1.2 µM (active) |  | 0.199 µM (active) | 0.0708 µM (active) | 5.62 µM (active) |  | 0.562 µM (active) |  |  | 7.94 µM (active) | 0.953 µM (active)
10 | CC(=O)OC1C([N+]2(C)CCCCC2)C[C@H]2C3CC[C@H]4C[C@H](OC(C)=O)C([N+]5(C)CCCCC5)CC4(C)C3CCC12C (stereo partly specified) | inactive | inactive |  |  | inactive | inactive | inactive | inactive |  |  |  | inactive | inactive | inactive | inactive | inactive | inactive | inactive | inactive | 
11 | CC[C@@]1(O)CC2CN(CCc3c([nH]c4ccccc34)[C@](C(=O)OC)(c3cc4c(cc3OC)N(C)C3[C@@](O)(C(=O)OC)C(OC(C)=O)[C@]5(CC)C=CCN6CC[C@@]43C65)C2)C1 (stereo partly specified) | 3.55 µM (active) | 2.82 µM (active) | 3.38 µM (active) | 3.79 µM (active) | 0.794 µM (active) | 3.55 µM (active) | 3.16 µM (active) | 0.794 µM (active) | 3.01 µM (active) | 3.01 µM (active) | 1.69 µM (active) | 2.51 µM (active) |  | 6.31 µM (active) |  |  | 2.82 µM (active) | 3.98 µM (active) | 3.55 µM (active) | 3.38 µM (active)
12 | COc1cc(/C=C2\CCC/C(=C\c3ccc(O)c(OC)c3)C2=O)ccc1O | 10 µM (active) |  |  |  | 14.1 µM (active) | 10 µM (active) |  | 12.6 µM (active) | 10.7 µM (active) |  | 8.49 µM (active) | 11.2 µM (active) | 12.6 µM (active) | 10 µM (active) | 12.6 µM (active) | 11.2 µM (active) | 11.2 µM (active) | 8.91 µM (active) | 12.6 µM (active) | 19 µM (active)
13 | OC[C@@H](O)C(O[C@@H]1O[C@@H](CO)[C@H](O)[C@H](O)[C@H]1O)[C@H](O)[C@@H](O)CO (stereo partly specified) | inactive |  | inactive | inactive | inactive | inactive | inactive | inactive | inactive | inactive | inactive | inactive | inactive | inactive | inactive | inactive | inactive | inactive | inactive | inactive
14 | Clc1ccc(CS[C@@H](Cn2ccnc2)c2ccc(Cl)cc2Cl)cc1 | 3.55 µM (active) |  |  | 5.1 µM (active) | 1.78 µM (active) |  |  |  | 6.42 µM (active) |  | 3.22 µM (active) | 1.78 µM (active) | 3.98 µM (active) |  | 3.55 µM (active) |  | 2.82 µM (active) |  | 0.708 µM (active) | 
15 | CC(C)C(=O)OCC(=O)[C@@]12OC(C3CCCCC3)O[C@@H]1CC1C3CCC4=CC(=O)C=C[C@]4(C)C3[C@@H](O)C[C@@]12C (stereo partly specified) | 0.708 µM (active) | 1.26 µM (active) |  |  | 1.41 µM (active) | 1.12 µM (active) | 1.12 µM (active) | 0.708 µM (active) |  |  |  | 1.12 µM (active) | 1.12 µM (active) | 2.51 µM (active) | 1.58 µM (active) | 1.12 µM (active) | 1.26 µM (active) | 1.12 µM (active) | 0.891 µM (active) | 
16 | CCCCC(=O)OC1CCC2C3CCc4cc(O)ccc4C3CC[C@]12C (stereo partly specified) |  | inactive | inactive | inactive | inactive | inactive |  | inactive | inactive | inactive | inactive | inactive | inactive | inactive |  | inactive |  |  |  | inactive
17 | CC(C)CCCC(C)C1CC(=O)C2=C3CCC4CC(O)CCC4(C)C3CCC21C (stereo unspecified) | inactive | inactive | inactive | inactive |  | inactive | inactive |  | inactive | inactive | inactive | inactive |  | inactive | inactive | inactive | inactive |  | inactive | inactive
18 | C#C[C@@]1(O)CC[C@@H]2[C@H]3CCC4=C/C(=N\O)CC[C@H]4[C@@H]3CC[C@]21CC | inactive | inactive | inactive |  | inactive | inactive | inactive | inactive | inactive | inactive | inactive | inactive | inactive | inactive | inactive | inactive | inactive | inactive | inactive | inactive
19 | O=C1Oc2ccccc2C(=O)C1C(CC(O)c1ccc(-c2ccc(Br)cc2)cc1)c1ccccc1 (stereo unspecified) | inactive |  | inactive | inactive | inactive |  |  | inactive | inactive | inactive | inactive |  | inactive |  | inactive | inactive | inactive | inactive | inactive | inactive
20 | CNC1CCc2cc(OC)c(OC)c(OC)c2-c2ccc(OC)c(=O)cc21 (stereo unspecified) | inactive | inactive | inactive | inactive |  | inactive | inactive | inactive | inactive | inactive |  | inactive | inactive | inactive | inactive | inactive | inactive | inactive | inactive | inactive
21 | COc1ccc(C(=O)/C(Br)=C/C(=O)O)cc1 |  | inactive | inactive |  | inactive | inactive | inactive | inactive |  | inactive |  |  | inactive | inactive | inactive | inactive |  |  |  | inactive
22 | CC1(C)SC2[C@@H](N=CN3CCCCCC3)C(=O)N2[C@H]1C(=O)O (stereo partly specified) | inactive | inactive | inactive | inactive | inactive | inactive |  | inactive | inactive | inactive | inactive | inactive | inactive | inactive | inactive | inactive | inactive |  |  | inactive
23 | Nc1nc(Cl)nc2c1ncn2[C@@H]1O[C@H](CO)[C@H](O)C1F (stereo partly specified) | inactive | inactive | inactive | inactive | inactive | inactive | inactive | inactive | inactive | inactive | inactive | inactive | inactive | inactive | inactive | inactive | inactive | inactive | inactive | inactive
24 | CCN(CC)C(=O)[C@@]1(c2ccccc2)C[C@@H]1CN | inactive | inactive | inactive | inactive | inactive | inactive | inactive | inactive | inactive | inactive | inactive | inactive | inactive | inactive | inactive | inactive | inactive | inactive | inactive | inactive
25 | CCC1OC(=O)C[C@H](O)C(C)[C@@H](O[C@@H]2OC(C)C(O)C(N(C)C)C2O)C(CCN2CC(C)CC(C)C2)CC(C)C(=O)/C=C/C(C)=C\[C@@H]1COC1OC(C)C(O)C(OC)C1OC (stereo partly specified) |  | 10 µM (active) |  |  | 5.01 µM (active) |  | 8.91 µM (active) | 11.2 µM (active) |  |  |  |  | inactive |  | inactive |  |  |  |  | 
26 | CC1(C)O[C@@H]2C[C@H]3[C@@H]4CCC5=CC(=O)C=C[C@]5(C)[C@H]4C(O)C[C@]3(C)[C@]2(C(=O)CO)O1 (stereo partly specified) | inactive | inactive | inactive | inactive |  | inactive | inactive |  | inactive | inactive | inactive |  | inactive | inactive | inactive |  |  | inactive |  | 
27 | CN(C)CC[C@@](O)(c1ccccc1)c1ccccc1Cl | 11.2 µM (active) |  |  | 7.57 µM (active) | 1.41 µM (active) |  | 5.62 µM (active) | 10 µM (active) | 12 µM (active) |  | 10.7 µM (active) | 7.94 µM (active) |  |  | 7.08 µM (active) |  | 5.62 µM (active) | 11.2 µM (active) | 6.31 µM (active) | 
